Compound activity: PubChem, National Center for Advancing Translational Sciences (NCATS)
The list is not random: actives were taken first. Their share in the collection is about 1.8%.
HttQ103 aggreg: mutant huntingtin aggregation inhibition; hit rate 1.1% among 220,000; Potency, µM (doses to about 46.1 µM), most hits filed as inhibitors; PC12 HttQ103-GFP aggregates, Acumen cytometry, 40 h; further: nearly all actives have a fitted effect of over 60% in size
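Inducible Q103 Huntingtin exon 1–GFP PC12 line, 1500 cells/well in phenol red free DMEM with 5% equine and 5% calf serum. Tebufenozide 100 nM induced expression; compounds titrated; aggregates quantified by cytometry.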
L3MBTL1 block: L3MBTL1 (human) inhibition; Q9Y468; AlphaScreen L3MBTL1–H3K9me1 peptide binding; Potency, µM (titrated, usually from 57.1 µM), usual class: inhibitors; hit rate 0.66% among 230,000; AID 485360; further: nearly all actives have a fitted effect of over 60% in size
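Read-out is AlphaScreen signal from streptavidin donor and nickel chelate acceptor beads (10 ug/mL final each) bridging L3MBTL1 (50 nM) and biotinylated K9-monomethylated H3(1-15) peptide (75 nM), after 30 min compound exposure at room temperature.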
HTT ATP protect: protects HTT-Q103 PC12 cells, measured by ATP; Potency, µM (doses to about 56.4 µM), actives largely listed as activators; PC12 HTT-Q103 induced, cytoprotection, ATP luminescence, 40 h; hit rate 0.14% among 230,000; AID 1471; further: nearly all actives have a fitted effect of over 45% in size
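Compounds added alongside 100 nM tebufenozide, which induces toxic Q103 huntingtin exon 1-GFP in stable PC12 cells; surviving cells quantified by luminescent ATP measurement. Medium: phenol red-free DMEM, 5% equine and 5% calf serum.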
JMJD2E inh: blocks human JMJD2E demethylase activity; hit rate 1.6% among 230,000; Potency, µM (titrated, usually from 57.1 µM), actives largely listed as inhibitors; B2RXH2; JMJD2E catalytic domain, FDH-coupled NADH fluorescence (FDH is formaldehyde dehydrogenase); AID 2147; active means well fitted inhibition curve with a large enough effect, not every such curve was filed as active; inconclusive means small, poorly fitted or top-dose-only effect, or another doubt; inactive means no such curve, though single readings can be large or run the other way; further: nearly all actives have a fitted effect of over 50% in size
Target sequence (B2RXH2 1-337 limits assumed): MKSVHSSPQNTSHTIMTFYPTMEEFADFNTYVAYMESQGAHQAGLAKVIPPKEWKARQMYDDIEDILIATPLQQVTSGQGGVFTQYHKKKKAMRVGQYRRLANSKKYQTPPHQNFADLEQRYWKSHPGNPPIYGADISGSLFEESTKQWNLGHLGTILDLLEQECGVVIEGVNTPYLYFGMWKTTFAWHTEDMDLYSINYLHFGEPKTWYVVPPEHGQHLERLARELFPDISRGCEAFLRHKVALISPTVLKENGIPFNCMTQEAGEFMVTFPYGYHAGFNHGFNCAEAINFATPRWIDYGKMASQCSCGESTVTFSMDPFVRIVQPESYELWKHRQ
Numbers stand for hits; n = inactive; u = inconclusive; x = no result shown; [ ] = dose if it differs, or a comment. Unless noted, the call rests on the fitted dose curve; in most records, active means well fitted curve in the direction sought with a large enough effect; inconclusive means small, poorly fitted or top-dose-only effect, or another doubt; inactive means no such curve, though single readings can be large; an effect the other way counts as inactive or inconclusive.

SMILES	HttQ103 aggreg	L3MBTL1 block	HTT ATP protect	JMJD2E inh
CCOC(=O)C(CCc1ccccc1)NC(C)C(=O)N1Cc2cc(OC)c(OC)cc2CC1C(=O)O (stereo not drawn)	n	x	n	x
COc1cc(C(=O)Oc2ccccc2/C=N/NC(=O)c2ccc(Cl)cc2Cl)cc(OC)c1OC	6.3µM	n	n[10 µM]	n
O=[N+]([O-])c1ccc(Sc2n[nH]c(-c3ccc(Cl)cc3Cl)n2)nc1	u	n	0.79µM	u
O=C(c1ccc(S(=O)(=O)Cc2ccccc2Cl)c([N+](=O)[O-])c1)N1CCN(c2ccccn2)CC1	16µM	x	n	n
CCCCNCC	x	x	n	x
COc1cccc(N2CCN(c3ncnc4c3[nH]c3ccccc34)CC2C)c1 (stereo not drawn)	11µM	n	n[10 µM]	n
CC(C)[C@@H]1NC(=O)[C@H](CCCCN)NC(=O)[C@H](Cc2c[nH]c3ccccc23)NC(=O)[C@H](Cc2ccc(O)cc2)NC(=O)[C@H](C)N(C)C(=O)[C@H](Cc2ccccc2)NC1=O	x	x	n[1.9 µM]	x
O=C(CSc1nc2ccccc2n1CCc1ccccc1)c1ccc(O)c(O)c1	u	3.2µM	n[10 µM]	22µM
Cc1c(C(=O)Nc2ccc(Oc3ccccc3)cc2)sc2nc3n(c(=O)c12)CCC3	4.47µM	n	n	u
Cc1nn(C)c(C)c1/C=C/C(=O)O	n	n	11µM	n
COc1cc(C2CC(=O)Oc3cc(C)c(Cl)cc32)cc(OC)c1OC (stereo not drawn)	x	x	n	x
Oc1ccccc1CNc1cnc2ccccc2c1	35µM	n	n[10 µM]	u
COc1cccc(OC)c1OCCNC[C@@H]1CSc2ccccc2O1	x	x	n[1.9 µM]	x
CN(C)c1ccc(-c2cc(N(C)Cc3ccco3)ncn2)cc1	x	x	n	x
O=S(=O)(Nc1nc2c(s1)CCCC2)c1ccc2ccccc2c1	11.2µM	x	n	n
CC(=O)Sc1nc(-c2ccccc2)[nH]c1S(=O)(=O)c1ccc(C)cc1	u	n	n	10µM
O=[N+]([O-])c1ccc(Cl)c2c1C1C=CCC1C(c1ccccn1)N2 (stereo not drawn)	n[9.22 µM]	u	n[10 µM]	n
O=C1C=CC(=O)C(C2=C3C(=O)N(CCc4ccccc4)CC(=O)N3CCC2)=C1	7.1µM	n	x	u
COc1ccc(-[n+]2c(C)cc(/C=C3\Sc4ccccc4N3C)cc2C)cc1	1.1µM	n	x	n
CCn1c(Oc2ccc(F)cc2)nc2c1c(=O)n(C)c(=O)n2C	11.2µM	n	n	n
Cc1ncc(N=Nc2ccc(F)cc2)c(-c2ccc(Cl)cc2)n1	n	n	n[10 µM]	n
O=C(c1ccc(S(=O)(=O)Cc2cc(F)ccc2F)c([N+](=O)[O-])c1)N1CCCC1	16µM	x	n	n
COc1ccccc1-c1nnc(Sc2nc([N+](=O)[O-])nn2C)o1	x	x	18µM	n
CC1(C)O[C@H]2C[C@@H]3[C@H]4CCC5=CC(=O)C=C[C@]5(C)[C@@]4(F)[C@@H](O)C[C@]3(C)[C@]2(C(=O)CO)O1	n	x	n	x
CCOC(=O)OCC1OC(c2ccccc2)C=CC1OC(=O)OCC (stereo not drawn)	x	x	n[10 µM]	x
SMILES	HttQ103 aggreg	L3MBTL1 block	HTT ATP protect	JMJD2E inh
CN(C)CCNC(=O)/C(=C/c1ccc(-c2ccc(Cl)cc2Cl)o1)NC(=O)c1ccccc1	35.5µM	n	x	n
COc1ccccc1-[n+]1c(C)cc(/C=C2\Sc3ccccc3N2C)cc1C	0.89µM	x	n[10 µM]	u
CC(C)CO/N=C1/C[C@@H](O)[C@@H](O)[C@@H]2[C@@H]3C(=O)N(C4CCCCC4)C(=O)[C@H]3CC[C@@H]12	x	x	n[10 µM]	x
O=C(CCN1CCOCC1)Nc1cccc(Br)c1	n	x	n[0.074 µM]	n
O=[N+]([O-])c1ccc(O)c(C=Nc2cccc3ccccc23)c1	x	n	x	x
COC(=O)C1=C(C)NC(=O)/C1=C\c1cc(C)n(-c2ccc(F)cc2)c1C	n	n	n	20µM
CC(=O)n1cc([C@@H]2C=C(C(=O)NCc3ccccc3)O[C@H](OCCCCO)C2)c2ccccc21	u	n	x	15.8µM
Nc1ccccc1Nc1cc(-c2ccccc2)nn1-c1ccccc1	n	u	n[10 µM]	u
C#CCCCO/N=C1/C[C@@H](O)[C@@H](O)[C@@H]2[C@@H]3C(=O)N(C4CCCCC4)C(=O)[C@H]3CC[C@@H]12	x	x	n[10 µM]	x
COc1ccc(COC(=O)N/N=C2/C[C@@H](O)[C@@H](O)[C@@H]3[C@@H]4C(=O)N(c5cccc(Oc6ccccc6)c5)C(=O)[C@H]4CC[C@H]23)cc1	x	x	n[10 µM]	x
Cc1cnc(CNc2ncnc3ccc(-c4cccc(C#N)c4)cc23)cn1	x	x	n	n
C=C(C)C(=O)C1CCCCC1	x	x	u	n
c1ccc(-c2nc(-c3cccc4ccccc34)c(NC3CCCCC3)o2)cc1	x	x	n	n
